Laboratory results published in PubChem BioAssay (NCI).
This is part of a sample that, as a whole, favours compounds with a hit. Of some 83,000 tested, about 20% had one in any assay.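 Results are percent growth after 48 hours of single-concentration exposure. 100 means growth as in untreated cells, lower positive values show inhibition; negative values down to -100 show cell death.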 Values without a mark were called inactive. Calls of active or inactive are those of the source. How the source made its calls: active means growth percent below 10; inactive means the rest.

Columns and labels:
Test in all cases: NCI-60 one-dose screen, 48 h (100 = growth as untreated, 0 = no growth, -100 = all killed)
Conditions in all cases: 10 µM unless noted
DU-145 prostate = tested on: DU-145 prostate
K-562 leukemia = tested on: K-562 leukemia
MALME-3M melanoma = tested on: MALME-3M melanoma
MDA-MB-231 breast = tested on: MDA-MB-231 breast
RXF 393 renal = tested on: RXF 393 renal
SF-268 CNS = tested on: SF-268 CNS
SF-295 CNS = tested on: SF-295 CNS
SF-539 CNS = tested on: SF-539 CNS
UACC-257 melanoma = tested on: UACC-257 melanoma
M14 melanoma = tested on: M14 melanoma

Structure (SMILES)	growth (DU-145 prostate)	growth (K-562 leukemia)	growth (MALME-3M melanoma)	growth (MDA-MB-231 breast)	growth (RXF 393 renal)	growth (SF-268 CNS)	growth (SF-295 CNS)	growth (SF-539 CNS)	growth (UACC-257 melanoma)	growth (M14 melanoma)
O=C(O)c1ccccc1Oc1cc(-c2ccco2)nc(OCCBr)n1	104%	100%	99.1%	105%	135%	98.7%	95.1%	105%	97.8%	104%
COc1ccc(-c2nc(Nc3ccc(F)cc3)nc(Nc3ccc4c(c3)nc(C)n4Cc3ccccc3)n2)cc1	54.7%	16.1%	52.8%	31.2%	35.7%	46.9%	49%	67.8%	43.8%	38.9%
Cc1c(C)n(CC(O)CNC2CCCCC2C)c2ccccc12 (stereo not given)	-67.2% (active)	4.09% (active)	-64.1% (active)	-9.38% (active)	-90.2% (active)	-42.5% (active)	-45.7% (active)	-87.3% (active)	-75.8% (active)	-59.4% (active)
COc1ccc(C2SC(C)C(=O)N2CCc2cccs2)cc1OC (stereo not given)	93.3%	62.3%	119%	73.2%	86.1%	89.2%	75.5%	94.1%	75.7%	121%
Cc1ccc2c(N/N=C\c3ccco3)cc(C)nc2n1	59.6%	37.2%	90.7%	68.9%	63.7%	77.5%	69.5%	72%	76.5%	34.6%
Cc1ccc2c(c1)c(Sc1ccc(C(=O)NO)cc1)c1n2CN(C)CC1	11.7%	11.5%	26.6%	-32.2% (active)	33%	1.67% (active)	11.8%	-35.1% (active)		26%
COc1ccc(/C=N/NC(=O)c2cnn(CC(O)Cc3ccccc3)c2N)cc1OC1CCCC1 (stereo not given)	91.2%	99.5%	99.4%	86.1%	85.8%	98.3%	83.8%	87.3%	110%	99.5%
CN1CCc2cccc3c2C1Cc1ccc(O)c(O)c1-3 (stereo not given)	96.3%	64.3%	83.1%	65.7%	91.1%	87.6%	97.8%	84.2%	103%	76.1%
O=c1c2c(=NCCN3CCCC3)cc3c(=O)n(CCCN4CCOCC4)c(=O)c4c(-c5ccc(CN6CCCC6)cc5)cc(c(O)n1CCCN1CCOCC1)c2c4-3	-26.7% (active)	-21.1% (active)	-70.1% (active)	-46.6% (active)	-79.4% (active)	-33.1% (active)	-12.5% (active)	-78.8% (active)	-27.1% (active)	-78.7% (active)
Cc1nn(-c2ccccc2)c2nc3nc4c(c(N)c3c(-c3ccc(Cl)cc3)c12)CCC4	90.1%	27.7%	109%	88.1%	79.9%	102%	92.1%	90%	91.4%	98.6%
CCCCC(CCCC)(S(=O)(=O)CC)S(=O)(=O)CC	107%	101%	99.8%	119%	98.9%	109%	100%	101%	101%	101%
COc1cc2nc(SCc3cc(OC)c(OC)c(OC)c3)n(-c3ccccc3OC)c(=O)c2cc1OC	81.8%	27.3%	63%	77.5%	78.1%	69.9%	73.8%	89.9%		77.1%
O=[N+]([O-])c1ccc(C=C2C(Cl)=C(Cl)C(Cl)=C2Cl)cc1	73%	7.31% (active)	108%	74.8%	0.914% (active)	55.1%	86.3%	75.8%	67.7%	36.9%
Cc1nc(NN)c([N+](=O)[O-])c(NN)n1	109%	93.6%	106%	107%	160%	102%	98.5%	95.2%	99.3%	98.2%
COc1cc(/C=C/C(=O)C2=C(/C=C/c3ccc(O)c(OC)c3)NC(=O)NC2c2ccc(O)c(OC)c2)ccc1O (stereo not given)	111%	87%	117%	67.7%	97.1%	93.5%	93.1%	87%	85.6%	94%
C=CC(=O)N1CC2(CCC(n3nc(-c4ccc(Oc5ccccc5)cc4)c4c(N)ncnc43)CC2)C1	-52.3% (active)	3.48% (active)	-70.7% (active)	-31% (active)	-94.9% (active)	-81.1% (active)	-13.9% (active)	-94.4% (active)		-79.7% (active)
CCCCc1ccc(NC(=O)C(F)(F)F)cc1	100%	85.8%	140%	99.8%	93.4%	83.9%	105%	100%	110%	105%
Cc1cc(=O)[nH]n1-c1cc(Cl)ccc1N	132%	99.4%	108%	124%	107%	116%		102%	89.8%	99.8%
O=C(Nc1nc2ccccc2[nH]1)C(=O)Nc1nc2ccccc2[nH]1	114%	94.1%	91.4%	91%	102%	102%		95.8%	101%	98.8%
CC(C)OC1=C(Cl)C(=O)c2ccccc2C1=O	119%	22.8%	111%	85.6%	99.6%	93.5%		38.4%	89.6%	97.8%
O=c1[nH]c(-c2ccccn2)nc2sc3c(c12)CCCCCC3	48.8%	20.4%	61.9%	49.3%	50.7%	40.6%	-6% (active)	61.7%		46.1%
CCOC(=O)C1=C(C)N2C(=NC3=C(CCCC/C3=C\c3ccccc3)C2c2ccccc2)S1 (stereo not given)	105%	99.2%	86.7%	107%	88.3%	99.2%	74%	99.3%		95.9%
c1ccc(-c2nc(N3CCOCC3)c3c4c(sc3n2)CCCCCC4)nc1	76.1%	32%	58.4%	63.4%		74.1%	6.04% (active)	77%		59.2%
COCCOC1=C(Cl)C(=O)c2ccccc2C1=O	38.7%	8.89% (active)	96.4%	34.8%	18.7%	24.1%		-10.4% (active)	-17.3% (active)	40.1%
O=C1C(OCCOc2ccccc2)=C(OCCOc2ccccc2)C(=O)c2ccccc21	56.7%	66.4%	54.7%	70.5%	79.4%	77.2%		94.9%	14.8%	51.4%
Brc1ccccc1Nc1ccc2nnc(-c3ccncc3)n2n1	113%	46.9%	99.7%	108%	101%	99.4%		104%	106%	101%
Oc1ccc(Cl)cc1CNc1nc2ccccc2[nH]1	-50.6% (active)	-50.4% (active)	-56.4% (active)	-24.1% (active)	51.7%	-39.7% (active)		-50.9% (active)	-63.4% (active)	-49.1% (active)
CN([N-]C(=O)CC(=O)[N-]N(C)C(=S)c1ccccc1)C(=S)c1ccccc1.[Cu+2]	-74.1% (active)	-29.7% (active)	-90.3% (active)	-89.5% (active)	-91.8% (active)	-67.3% (active)		-69.3% (active)	-92.9% (active)	-58.2% (active)
